The values that follow come from the antibiotic and cytotoxicity screens of Wong et al. (2023).

The campaign covered roughly 39,000 compounds. About 500 (1.3%) were called active. This excerpt belongs to a sample that is enriched for actives.

The test system of this test is S. aureus RN4220. Put plainly: growth inhibition call (relative growth <= 0.2). As to conditions: 50 µM.
For the compound `C[C@H](CO)N1C[C@H](C)[C@@H](CN(C)Cc2ccccc2)OCCCC[C@H](C)Oc2ccc(NC(=O)C3CCCCC3)cc2C1=O`, the growth inhibition call is “inactive”.
In the case of `C[C@@H]1CN([C@H](C)CO)C(=O)c2cccc(NC(=O)Nc3ccc(C(F)(F)F)cc3)c2O[C@@H]1CN(C)C(=O)NC1CCCCC1` it was “inactive”; in that of `CCCNC(=O)N(C)C[C@H]1Oc2cc(-c3ccccc3F)ccc2S(=O)(=O)N([C@@H](C)CO)C[C@H]1C`, “inactive”.
Turning to `C[C@@H]1CN([C@@H](C)CO)C(=O)c2cc(NC(=O)CCN3CCOCC3)ccc2O[C@@H]1CN(C)C(=O)Nc1ccccc1`, the growth inhibition call is “inactive”.
To `C[C@H]1CN([C@@H](C)CO)C(=O)CCCn2nncc2CO[C@H]1CN(C)C(=O)Nc1ccc(C(F)(F)F)cc1` belongs “active”; to `C[C@H]1CCCCO[C@@H](CN(C)C(=O)Nc2ccc3c(c2)OCO3)[C@@H](C)CN([C@@H](C)CO)C(=O)c2cc(NC(=O)CCC(F)(F)F)ccc2O1`, “inactive”.
In the case of `CC(C)NC(=O)N(C)C[C@@H]1Oc2ccc(NC(=O)CCN3CCOCC3)cc2C(=O)N([C@H](C)CO)C[C@@H]1C` it was “inactive”.
Turning to `Cc1noc(C)c1NC(=O)Nc1ccc2c(c1)C(=O)N([C@H](C)CO)C[C@@H](C)[C@H](CN(C)S(=O)(=O)c1ccc(Cl)cc1)OCCCC[C@@H](C)O2`, the growth inhibition call is “inactive”.
`COc1ccc(NC(=O)N(C)C[C@@H]2OCCCC[C@H](C)Oc3ccc(NC(=O)c4ccncc4)cc3C(=O)N([C@H](C)CO)C[C@@H]2C)cc1`: the growth inhibition call is “inactive”.
In the case of `C[C@@H]1CCCCO[C@@H](CN(C)C(=O)Nc2ccc3c(c2)OCO3)[C@@H](C)CN([C@@H](C)CO)C(=O)c2cc(NC(=O)Cc3ccccc3)ccc2O1`, the growth inhibition call is “inactive”.
In the case of `Cc1cc(=O)n2nc(C(=O)O)nc2[nH]1` it was “inactive”.
In the case of `Cc1ccccc1S(=O)(=O)N1[C@@H]2Cn3c(cccc3=O)[C@H]1[C@@H](C(=O)N1CCOCC1)[C@@H]2CO` it was “inactive”; in that of `CN(C)CCOc1ccc(C(=C(CCCl)c2ccccc2)c2ccccc2)cc1.O=C(O)CC(O)(CC(=O)O)C(=O)O`, “active”; in that of `COc1ccc(cc1)CN1CC[C@]2(CC1)CN([C@H](CO)c1[nH]c3cc(ccc3c12)OC)C(=O)Nc1ccc(cc1)F`, “inactive”.
In the case of `C[C@H]1CC/C=C\[C@H]2O[C@@]34C=CCN(c5ccc6ccccc6c5)C(=O)[C@H]3N(CCCO)C(=O)[C@@H]4[C@@H]2C(=O)O1`, the growth inhibition call was “inactive”.
In the case of `COCCOC(=O)N1C(=O)[C@@]2(c3cc(C#Cc4ccc(OC)cc4)ccc31)[C@H](C(=O)N1CCc3cc(OC)c(OC)cc3C1)[C@H]1C(=O)O[C@H](c3ccccc3)[C@H](c3ccccc3)N1[C@@H]2c1ccc(O)cc1` it was “inactive”.
In the case of `Cc1cccnc1[C@@H](NC(=O)C1CCN(CCOc2ccc(Cl)cc2Cl)CC1)c1ccc(F)cc1` it was “active”.
To `CCCNC(=O)N1[C@@H]2c3cccc(=O)n3C[C@H]1[C@H](CO)[C@H]2C(=O)NCC(F)(F)F` belongs “inactive”.
In the case of `O=C(OCc1ccccc1)c1cccnc1`, the growth inhibition call is “inactive”.
Turning to `CCOC(=O)c1c(C)cc(O)c(C=O)c1O`, the growth inhibition call is “active”.
To `C[C@H](O)C#Cc1cnc2c(c1)C(=O)N([C@@H](C)CO)C[C@H](C)[C@@H](CN(C)C(=O)Nc1ccc(C(F)(F)F)cc1)O2` belongs “inactive”.
In the case of `CC(C)NC(=O)N(C)C[C@@H]1Oc2ccc(NC(=O)C3CCCCC3)cc2C(=O)N([C@@H](C)CO)C[C@@H]1C` it was “inactive”.
In the case of `CO[C@H]1CN(C)C(=O)c2ccc(NS(C)(=O)=O)cc2OC[C@H](C)N(C(=O)C2CCOCC2)C[C@H]1C` it was “inactive”.
With `O=C(NO)c1cn(-c2cccc(C(=O)N3CCC4(CC3)C(=O)NCN4c3ccccc3)c2)nn1`, the growth inhibition call is “active”.
In the case of `O=C(C[C@H]1C=C[C@H](NS(=O)(=O)c2ccc(F)cc2)[C@@H](CO)O1)N1CCC(Cc2ccccc2)CC1`, the growth inhibition call was “inactive”.
To `NNC(=O)c1ccccc1O` belongs “inactive”; to `COc1ccccc1CNC(=O)C[C@H]1CC[C@H]2[C@@H](COC[C@H](O)CN2C(=O)Nc2ccc(Cl)cc2)O1`, “active”.
To `Cc1noc(C)c1S(=O)(=O)Nc1ccc2c(c1)C(=O)N([C@@H](C)CO)C[C@@H](C)[C@@H](CN(C)S(C)(=O)=O)OCCCC[C@@H](C)O2` belongs “inactive”.
Turning to `Cc1ccccc1S(=O)(=O)N1[C@@H]2c3cccc(=O)n3C[C@H]1[C@H](CO)[C@H]2C(=O)N1CCOCC1`, the growth inhibition call was “inactive”.
In the case of `CC[C@@H](C)CCCCC(=O)N[C@@H](CCN)C(=O)N[C@H](C(=O)N[C@@H](CCN)C(=O)N[C@H]1CCNC(=O)[C@H]([C@@H](C)O)NC(=O)[C@H](CCN)NC(=O)[C@H](CCN)NC(=O)[C@H](CC(C)C)NC(=O)[C@@H](Cc2ccccc2)NC(=O)[C@@H](CCN)NC1=O)[C@@H](C)O` it was “inactive”; in that of `O=C(O)c1c(Br)c(Br)c(Br)c(Br)c1-c1c2ccc(=O)cc-2oc2cc(O)ccc12`, “active”; in that of `O=C(C[C@H]1CC[C@@H]2[C@H](COC[C@H](O)CN2C(=O)Nc2cc(Cl)cc(Cl)c2)O1)N1CCOCC1`, “inactive”.
For the compound `Cc1ccc(S(=O)(=O)N(C)C[C@H]2Oc3c(NS(=O)(=O)c4cn(C)cn4)cccc3C(=O)N([C@@H](C)CO)C[C@H]2C)cc1`, the growth inhibition call was “inactive”.
As to `COC(=O)CCc1ccc(OC)cc1O`, the growth inhibition call was “inactive”.
To `CN(CC(=O)O)S(=O)(=O)c1ccc(F)cc1` belongs “inactive”; to `CC1=C(C(=O)O)N2C(=O)[C@@H](NC(=O)[C@@H](N)c3ccc(O)cc3)[C@H]2SC1`, “inactive”.
As to `C[C@@H]1CN([C@H](C)CO)C(=O)c2cc(NC(=O)Nc3cccc4ccccc34)ccc2O[C@H]1CN(C)S(=O)(=O)c1ccccc1`, the growth inhibition call is “inactive”.
`C[C@H]1CN([C@@H](C)CO)C(=O)c2cc(NC(=O)Nc3ccc(C(F)(F)F)cc3)ccc2O[C@H]1CN(C)Cc1ccccc1`: the growth inhibition call is “active”.
In the case of `O=C(NC1CCN(CCCCC2(C(=O)NCC(F)(F)F)c3ccccc3-c3ccccc32)CC1)c1ccccc1-c1ccc(C(F)(F)F)cc1` it was “active”.
Consider `C[C@@H]1CN([C@H](C)CO)C(=O)c2cccc(NC(=O)Nc3ccc(C(F)(F)F)cc3)c2O[C@H]1CN(C)C(=O)Nc1ccccc1`, for which the growth inhibition call was “inactive”.
In the case of `C[C@@H]1CN([C@H](C)CO)C(=O)c2cccc(NC(=O)Nc3cccc4ccccc34)c2O[C@@H]1CN(C)C(=O)Nc1ccc2c(c1)OCO2`, the growth inhibition call was “inactive”.
Take `C[C@@H]1CN([C@@H](C)CO)C(=O)c2cc(NC(=O)NC3CCCCC3)ccc2O[C@@H](C)CCCCO[C@H]1CN(C)S(=O)(=O)c1ccccc1`: the growth inhibition call is “inactive”.
`COc1ccc(S(=O)(=O)Nc2ccc3c(c2)C(=O)N([C@H](C)CO)C[C@H](C)[C@@H](CN(C)C(=O)CCC(F)(F)F)OCCCC[C@@H](C)O3)cc1`: the growth inhibition call was “inactive”.
To `O=C(O)c1cnc(N2CCCC2)nc1` belongs “inactive”; to `C[C@H]1CN([C@@H](C)CO)C(=O)c2cccc(NC(=O)Nc3ccc(C(F)(F)F)cc3)c2O[C@@H]1CN(C)C(=O)Nc1ccccc1`, “active”.
Consider `Cc1ccc(C(=O)N(CCCN)[C@@H](c2oc3cc(Cl)ccc3c(=O)c2Cc2ccccc2)C(C)C)cc1`, for which the growth inhibition call was “inactive”.
As for `C[C@@H]1CCCCO[C@H](CN(C)C(=O)Nc2ccc3c(c2)OCO3)[C@@H](C)CN([C@H](C)CO)C(=O)c2cc(NC(=O)Nc3ccccc3)ccc2O1`, the growth inhibition call is “inactive”.
To `C[C@H]1CN([C@@H](C)CO)S(=O)(=O)c2ccc(C#Cc3ccccc3)cc2O[C@@H]1CN(C)C(=O)CN(C)C` belongs “inactive”.
To `C[C@H](CO)N1C[C@H](C)[C@H](CN(C)S(=O)(=O)c2ccc(Cl)cc2)Oc2ccc(N(C)C)cc2CC1=O` belongs “inactive”.
On to `C[C@H]1CN([C@@H](C)CO)C(=O)Cc2cc(NS(C)(=O)=O)ccc2O[C@H]1CN(C)S(=O)(=O)c1ccccc1`, for which the growth inhibition call is “inactive”.
To `COC1C=COC2(C)Oc3c(C)c(O)c4c(O)c(c(C=NN5CCN(C)CC5)c(O)c4c3C2=O)NC(=O)C(C)=CC=CC(C)C(O)C(C)C(O)C(C)C(OC(C)=O)C1C` (stereo unspecified) belongs “inactive”.
To `COc1cccc(S(=O)(=O)Nc2ccc3c(c2)[C@@H]2C[C@@H](CC(=O)NC4CCCCC4)O[C@@H](CO)[C@@H]2O3)c1` belongs “inactive”.
To `COc1ccc2c3c([nH]c2c1)[C@@H](CO)N(C[C@]13CN(CCc2ccccc2)C1)C(=O)CN1CCOCC1` belongs “inactive”; to `CCC1OC(=O)C(C)C(=O)C(C)C(OC2OC(C)CC(N(C)C)C2O)C(C)(OC)CC(C)C(=O)C(C)C2N(CCCCn3cnc(-c4cccnc4)c3)C(=O)OC12C` (stereo unspecified), “active”.
Turning to `C[C@@H]1CN([C@@H](C)CO)C(=O)c2cccc(NC(=O)C3CC3)c2O[C@@H]1CN(C)C(=O)NC1CCCCC1`, the growth inhibition call is “inactive”.
Take `O=C(C[C@H]1C[C@@H]2c3cc(NS(=O)(=O)c4ccc(F)cc4)ccc3O[C@@H]2[C@H](CO)O1)NCc1cccc(F)c1`: the growth inhibition call is “inactive”.
